# Source: PubChem BioAssay
# Most compounds without a hit are left out; they make up all but 2.8% or so of the library.
# POLB inh: qHTS Assay for Inhibitors of DNA Polymerase Beta; P06746; Potency, µM (top dose mostly 114 µM), inactives show at the top dose activity change, negative = inhibition, usual class: inhibitors; hit rate 1.3% among 340,000; Pol beta primer extension/strand displacement, fluorescence kinetic; note: potency is the fitted concentration of half-maximal effect; % is set by controls: 0 for no effect and ±100 for the full control effect
#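 Pol beta (10 nM) was preincubated with compound for 15 min at room temperature. The reaction was then started with 50 nM substrate and read immediately and after a further 10 min at room temperature.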
# Pol kappa inh-1: qHTS for Inhibitors of Polymerase Kappa; DNA polymerase kappa (Homo sapiens), Q9UBT6; purified Pol kappa, fluorescent DNA synthesis assay, 10 min; Potency, µM (series often up to 107 µM), for the others: top-dose activity, negative = inhibition, most hits filed as inhibitors; hit rate 0.53% among 400,000; AID 588579, 2011; note: potency is the fitted concentration of half-maximal effect; % is set by controls: 0 for no effect and ±100 for the full control effect
#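 Pol kappa 10 nM + cpd, 15 min RT; start w/ substrate 50 nM final; fluorescence kinetic read, 0 and 10 min. Neg ctrl: buffer, no enzyme.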
# POLI inh: qHTS for Inhibitors of Polymerase Iota; Pol iota fluorescent replication assay, 10 min; DNA polymerase iota (Homo sapiens), Q9UNA4; Potency, µM (series often up to 115 µM), for inactives: top-dose activity, negative = inhibition, hits mostly inhibitors; hit rate 1% among 390,000; note: potency is the fitted concentration of half-maximal effect
#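 Fluorescent replication assay read twice, at 0 min and 10 min after adding 50 nM (final) substrate. Enzyme (10 nM) and compounds were first incubated 15 min at room temperature; enzyme-free buffer wells were negative controls.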
# Pol eta inh-1: qHTS for Inhibitors of Polymerase Eta | hit rate 1.2% among 390,000 | recombinant Pol eta, fluorescent DNA replication assay | Potency, µM (series often up to 114 µM), without a hit: at the top dose activity change, negative = inhibition, most hits filed as inhibitors; note: potency is the fitted concentration of half-maximal effect; % is set by controls: 0 for no effect and ±100 for the full control effect
#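 Pol eta (10 nM) was preincubated with compounds for 15 min at room temperature, after which fluorescent replication substrate (50 nM final) was added to start the reaction. Fluorescence was read kinetically at 0 and 10 min.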
# WRN helicase inh-1: qHTS for Inhibitors of WRN Helicase. Bifunctional 3'-5' exonuclease/ATP-dependent helicase WRN (Homo sapiens), Q14191. WRN helicase unwinding, fluorescent forked duplex, kinetic. Potency, µM (doses to about 114 µM), for the others: top-dose activity change, negative = inhibition, most hits filed as inhibitors. hit rate 0.46% among 360,000; note: potency is the fitted concentration of half-maximal effect; % is set by controls: 0 for no effect and ±100 for the full control effect; nearly all actives have a fitted effect of over 55% in size
#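 WRN at 20 nM final was preincubated with compound for 15 min at room temperature; reaction started with 100 nM forked duplex oligonucleotide carrying fluorophore and quencher plus 2 mM ATP (final). Unwinding followed kinetically by red fluorescence (ex 525/em 598 nm).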
# PI5P4K alpha inh: qHTS for Inhibitors of phosphatidylinositol 5-phosphate 4-kinase (PI5P4K); PI5P4Kalpha enzyme, ADP-Glo luminescence, 60 min; active compounds read low; max response, %; Phosphatidylinositol 5-phosphate 4-kinase type-2 alpha (Homo sapiens), P48426; hit rate 1.2% among 330,000; AID 652105, 2013; active = max response of -50% or lower; inconclusive = between -30% and -50%; inactive = -30% or higher; note: value at the top dose of about 77 µM; % is set by controls: 0 for no effect and ±100 for the full control effect
#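 Compounds were pin-transferred onto PI5P4Kalpha and substrate in HEPES pH 7.4 buffer with EGTA, CHAPS and 5% DMSO. ATP (5 microM final) started the reaction, which ran 60 minutes at room temperature before ADP-Glo detection.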
# TbPGK inh: qHTS for inhibitors of Phosphogylcerate Kinase: Hit Validation Screen; Potency, µM (doses to about 57.5 µM), for inactives: top-dose activity change, negative = inhibition, actives largely listed as inhibitors; shares compounds with Pol kappa inh-1; TbPGK coupled GAPDH assay, Kinase-Glo luminescence; hit rate 79% among 500; note: potency is the fitted concentration of half-maximal effect; % is set by controls: 0 for no effect and ±100 for the full control effect; nearly all actives have a fitted effect of over 65% in size
# Pol iota confirm: qHTS for Inhibitors of Polymerase Iota: Confirmatory Assay for Cherry-picked Compounds; shares compounds with Pol kappa inh-1; hit rate 77% among 1,500; Potency, µM, hits mostly inhibitors; Pol iota primer extension, TAMRA/BHQ fluorescence; note: potency is the fitted concentration of half-maximal effect
# Pol kappa inh-2: qHTS for Inhibitors of Polymerase Kappa: Confirmatory Assay for Cherry-picked Compounds; shares compounds with Pol eta inh-1; purified Pol-kappa, fluorescent strand-displacement substrate; Potency, µM, usual class: inhibitors; hit rate 76% among 920; AID 720501, 2013; note: potency is the fitted concentration of half-maximal effect
# Pol eta inh-2: qHTS for Inhibitors of Polymerase Eta: Confirmatory Assay for Cherry-picked Compounds; AID 720502, 2013; shares compounds with Pol eta inh-1; Potency, µM, hits mostly inhibitors; Pol eta primer extension, TAMRA/BHQ fluorescence, 10 min; hit rate 64% among 2,600; note: potency is the fitted concentration of half-maximal effect
# WRN helicase inh-2: qHTS for Inhibitors of WRN Helicase: Confirmatory Assay for Cherry-picked Compounds; AID 720497, 2013; hit rate 63% among 610; WRN helicase DNA unwinding, fluorescence kinetic; shares compounds with WRN helicase inh-1; Potency, µM (series often up to 57.1 µM), for inactives: top-dose activity, negative = inhibition, actives largely listed as inhibitors; note: potency is the fitted concentration of half-maximal effect; nearly all actives have a fitted effect of over 65% in size
# TO displacement: qHTS for Inhibitors of WRN Helicase: Thiazole Orange DNA Binding Counterscreen. shares compounds with WRN helicase inh-1. thiazole orange DNA binding displacement, fluorescence. Potency, µM (doses to about 57.1 µM), inactives show at the highest dose activity change, negative = inhibition, actives largely listed as inhibitors. hit rate 10% among 610;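 note: drop in dye fluorescence marks compound binding to DNA; potency is the fitted concentration of half-maximal effect; % is set by controls: 0 for no effect and ±100 for the full control effect; nearly all actives have a fitted effect of over 60% in size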
# BLM helicase inh: qHTS for Inhibitors of WRN Helicase: BLM Helicase Counterscreen for WRN Inhibitors. shares compounds with WRN helicase inh-1. Recombinant BLM helicase DNA unwinding, red fluorescence. Potency, µM (top dose mostly 57.1 µM), for inactives: at the highest dose activity change, negative = inhibition, most hits filed as inhibitors. hit rate 60% among 610. AID 720503, 2013; note: potency is the fitted concentration of half-maximal effect; nearly all actives have a fitted effect of over 60% in size
# * hit, by the source's call; i = inactive; ? = inconclusive; / = no result given; [ ] = dose if it differs, or a comment. Unless noted, calls come from the whole dose curve; as a rule, active = well fitted curve in the direction sought with a large enough effect; inconclusive = small, poorly fitted or top-dose-only effect, or another doubt; inactive = no such curve, though single readings can be large; an effect the other way counts as inactive or inconclusive.
SMILES,POLB inh,Pol kappa inh-1,POLI inh,Pol eta inh-1,WRN helicase inh-1,PI5P4K alpha inh,Pol iota confirm,Pol kappa inh-2,Pol eta inh-2,WRN helicase inh-2,TO displacement,BLM helicase inh,others
Cc1ccc(NC(=O)CN2C(=O)CSc3ccc(S(=O)(=O)N4CCCC4)cc32)c(C)c1,1%,1%,6%,-6%,/,/,/,/,/,/,/,/,
O=C(CCCN1C(=O)/C(=C/c2ccco2)SC1=S)Nc1cccc(C(=O)O)c1,3.2µM*,22µM*,14µM*,20µM*,35µM*,-60*,24*,/,15*,19µM*,-8%,19µM*,
O=[N+]([O-])c1cc2ccccc2c(O)c1O,/,/,/,4.5µM*,?,?,12*,2.1*,7.6*,12µM*,-10%,0.68µM*,
CCc1nnc(NC(=O)c2sc3nc4cc(C)ccc4cc3c2N)s1,3%,-20%,11%,89µM*,11µM*,/,42*,/,67*,6.8µM*,22µM*,?,
O=S(=O)(O)c1ccc(O)c2cc(Nc3ccccc3)ccc12,/,2.8µM*,?,0.79µM*,0.95µM*,-105*,0.67*,0.53*,0.76*,0.43µM*,9.6µM*,0.061µM*,TbPGK inh=0.65µM*
COc1ccc(-c2noc(CSc3nnc(-c4ccncc4)n3-c3cccc(C)c3)n2)cc1OC,19%,16%,33%,-21%,/,/,/,/,/,/,/,/,
Cc1ccc(OCC(=O)OCc2cc(=O)n3nc(-c4cccs4)sc3n2)cc1,?,0%,?,-8%,/,/,/,/,/,/,/,/,
COc1ccc(-c2cn3nc(N4CCCC(C(=O)NCc5ccc(Cl)cc5)C4)sc3n2)cc1 (stereo not drawn),-21%,-9%[60.1 µM],8%,-9%,/,/,/,/,/,/,/,/,
CC(SCC(=O)Nc1ccc(F)cc1)c1nc2ccccc2c(=O)[nH]1 (stereo not drawn),1%,-11%,1%,-15%,-25%,3,/,/,/,/,/,/,
CCn1c(SCC(=O)N/N=C(\C)c2ccco2)nnc1-c1ccccc1,13%,5%,13%,-6%,1%,1,/,/,/,/,/,/,
Cc1cc(C)c2c(=O)n(CC(=O)N3CCC(Cc4ccccc4)CC3)sc2n1,12%,/,/,/,/,/,/,/,/,/,/,/,
O=C(Nc1ccc(Cl)cc1)Nc1nnc(-c2ccncc2)s1,-13%,-3%,13%,?,-3%,-10,/,/,/,/,/,/,
CCOC(=O)C(C)N1C(=O)S/C(=C\c2ccc(-c3ccccc3C(=O)O)o2)C1=O (stereo not drawn),22µM*,-17%,?,3.2µM*,25µM*,?,17*,3*,17*,15µM*,-6%,22µM*,
O=C(Nc1ccc2oc(=O)ccc2c1)c1ccc(-c2cccc([N+](=O)[O-])c2)o1,2.8µM*,-9%,47%,32µM*,10µM*,-12,21*,/,/,?,?,1.5µM*,
COc1ccccc1CNC(=O)COC(=O)c1cc(-c2ccco2)nc2ccccc12,5µM*,22µM*,7.1µM*,14µM*,35µM*,/,21*,15*,24*,19µM*,?,17µM*,
CCCCOc1ccccc1CC1C(=O)Nc2ccc(Br)cc21 (stereo not drawn),-27%,1%,10%,/,/,/,/,/,/,/,/,/,
O=C(O)c1cccc(N2C(=O)c3cc([N+](=O)[O-])cc4cc([N+](=O)[O-])cc(c34)C2=O)c1,6.3µM*,22µM*,2.2µM*,4µM*,40µM*,-73*,42*,15*,24*,27µM*,-26%,?,TbPGK inh=10µM*
CCOc1ccccc1N1CCN(C(=O)c2cccs2)CC1,-7%,-1%,45%,-21%,9%,-1,/,/,/,/,/,/,
CC(C)c1cccc(C(C)C)c1NC(=O)OC1CCCCC1,/,/,/,/,0%[57.1 µM],5,/,/,/,/,/,/,
N#C/C(=C\c1ccc(-c2ccc(C(=O)O)cc2)o1)C(=O)Nc1ccccc1C(=O)O,?,32µM*,?,11µM*,/,/,67*,5.3*,30*,?,11µM*,19µM*,
CC(=C/C(=O)O)/C=C/c1ccc(Cl)o1,13µM*,25µM*,7.9µM*,1.1µM*,?,-14,21*,/,8.5*,6.1µM*,-7%,3µM*,TbPGK inh=15µM*
